For 43 compounds, cytotoxicity call results are on record in the antibiotic and cytotoxicity screens of Wong et al. (2023).

The whole screen tested about 39,000 compounds, of which about 3,300 (8.5%) were called active. The list comes from a sample in which actives are over-represented; it also holds similar structures and randomly drawn compounds.

This experiment concerns HepG2. Nature of the experiment: cytotoxicity call (relative viability < 0.9). The settings on record: 10 µM.
As for `COCC(=O)N1C[C@@H](C)[C@@H](OC)CN(C)C(=O)c2cc(NC(=O)c3cc(C)on3)ccc2OC[C@@H]1C`, the cytotoxicity call is “inactive”.

Regarding `COc1ccc(NC(=O)N(C)C[C@@H]2Oc3ccc(NC(=O)CCCCCC(=O)Nc4ccccc4N)cc3C(=O)N([C@H](C)CO)C[C@H]2C)cc1`, the cytotoxicity call is “inactive”.

With `O=S(=O)(NCCCCN(C/C=C/c1ccc(F)cc1)C/C=C/c1ccc(F)cc1)c1cccc2cnccc12`, the cytotoxicity call is “active”.

Consider `C[C@@H]1CN([C@@H](C)CO)C(=O)c2cc(NC(=O)Nc3ccc(F)cc3)ccc2O[C@@H]1CN(C)C(=O)Nc1ccc(C(F)(F)F)cc1`, for which the cytotoxicity call was “inactive”.

For `CO[C@H]1C[C@@H](C[C@@H](C)[C@H]2CC(=O)[C@@H](C)/C=C(\C)[C@@H](O)[C@@H](OC)C(=O)[C@@H](C)C[C@@H](C)/C=C/C=C/C=C(\C)[C@H](OC)C[C@H]3CC[C@@H](C)[C@@](O)(O3)C(=O)C(=O)N3CCCC[C@@H]3C(=O)O2)CC[C@@H]1OC(=O)C(C)(CO)CO`, the cytotoxicity call was “inactive”.

Regarding `CC(C)NC(=O)Nc1ccc2c(c1)C(=O)N([C@H](C)CO)C[C@@H](C)[C@H](CN(C)C(=O)Nc1ccc(C(F)(F)F)cc1)OCCCC[C@H](C)O2`, the cytotoxicity call was “inactive”.

Regarding `COc1ccc(S(=O)(=O)N(C)C[C@H]2Oc3ccc(NC(=O)Nc4c(C)noc4C)cc3CC(=O)N([C@@H](C)CO)C[C@@H]2C)cc1`, the cytotoxicity call was “inactive”.

Take `COc1ccc(CCNC(=O)[C@@]2(Sc3ccc(C)cc3)CC(=O)N(Cc3cc(C(F)(F)F)cc(C(F)(F)F)c3)[C@@H]2c2ccc(CO)cc2I)cc1`: the cytotoxicity call was “inactive”.

With `C[C@@H]1CN([C@@H](C)CO)C(=O)c2cc(NC(=O)Nc3ccc(C(F)(F)F)cc3)ccc2O[C@H]1CN(C)CC1CCCCC1`, the cytotoxicity call was “active”.

With `COc1ccc(N(C(=O)CCl)[C@@H](C(=O)NCCc2ccccc2)c2ccc(Cl)s2)cc1Cl`, the cytotoxicity call was “active”.

With `O=C(C[C@H]1C[C@@H]2c3cc(NC(=O)Cc4ccncc4)ccc3O[C@@H]2[C@@H](CO)O1)NCc1ccc2c(c1)OCO2`, the cytotoxicity call was “inactive”.

With `COc1cccc(S(=O)(=O)N2C[C@H](O)COC[C@H]3O[C@@H](CC(=O)N4CCOCC4)CC[C@@H]32)c1`, the cytotoxicity call is “inactive”.

In the case of `CCS(=O)(=O)N(C)C[C@H]1OCc2ccccc2-c2c(n(C)c3ccccc23)C(=O)N([C@H](C)CO)C[C@H]1C`, the cytotoxicity call was “inactive”.

`C[C@H]1CN([C@@H](C)CO)C(=O)c2cccc(NS(=O)(=O)c3cn(C)cn3)c2O[C@H]1CN(C)S(C)(=O)=O`: the cytotoxicity call was “inactive”.

Turning to `C[C@@H]1CCCCO[C@H](CN(C)S(=O)(=O)c2ccc(F)cc2)[C@@H](C)CN([C@@H](C)CO)C(=O)c2cc(NC(=O)Cc3ccccc3)ccc2O1`, the cytotoxicity call is “active”.

Take `O=C1O[C@H](c2ccccc2)[C@H](c2ccccc2)N2[C@H]1[C@@H](C(=O)N1CCCCCCC1)[C@]1(C(=O)Nc3ccc(C#CCCO)cc31)[C@H]2c1ccc(OCCO)cc1`: the cytotoxicity call was “inactive”.

As for `CC(C)(C)OC(=O)CC[C@]12N=C(c3ccc(OCCCO)cc3)O[C@H]1c1ccccc1CN(Cc1ccccc1)C2=O`, the cytotoxicity call is “inactive”.

Regarding `O=C(C1=C[C@@H](c2ccsc2)C[C@@H](OCCCCO)O1)N1CCN(Cc2ccc3c(c2)OCO3)CC1`, the cytotoxicity call was “inactive”.

As for `C[C@@H]1CN([C@H](C)CO)C(=O)c2cccc(NS(=O)(=O)c3cn(C)cn3)c2O[C@H]1CN(C)S(=O)(=O)c1ccc(Cl)cc1`, the cytotoxicity call is “inactive”.

As to `C[C@H]1CN([C@@H](C)CO)C(=O)Cc2cc(NC(=O)Nc3ccc(C(F)(F)F)cc3)ccc2O[C@H]1CN(C)C(=O)Nc1ccc2c(c1)OCO2`, the cytotoxicity call is “inactive”.

Turning to `Cc1noc(C)c1NC(=O)Nc1ccc2c(c1)C(=O)N([C@@H](C)CO)C[C@@H](C)[C@H](CN(C)C(=O)Nc1ccc(F)cc1)OCCCC[C@H](C)O2`, the cytotoxicity call is “inactive”.

Take `COc1cccc(NC(=O)N(C)C[C@H]2Oc3cc(C#CC4(O)CCCC4)ccc3S(=O)(=O)N([C@H](C)CO)C[C@@H]2C)c1`: the cytotoxicity call was “inactive”.

Take `CCS(=O)(=O)Nc1ccc2c(c1)C(=O)N(C)C[C@H](OC)[C@@H](C)CN(Cc1ccccn1)[C@H](C)CO2`: the cytotoxicity call is “inactive”.

Take `C[C@H]1CN([C@@H](C)CO)S(=O)(=O)c2ccc(C#Cc3ccccc3)cc2O[C@@H]1CN(C)C(=O)c1ccccn1`: the cytotoxicity call was “inactive”.

Regarding `CN(C)Cc1cn(CC[C@H]2CC[C@H](NS(=O)(=O)c3ccccc3)[C@H](CO)O2)nn1`, the cytotoxicity call was “inactive”.

For `COc1cccc(-c2ccc3c(c2)O[C@@H](CN(C)C(=O)C2CCC2)[C@@H](C)CN([C@H](C)CO)S3(=O)=O)c1`, the cytotoxicity call was “inactive”.

In the case of `COc1cccc(OC)c1O`, the cytotoxicity call was “inactive”.

For `CC(C)n1c(=S)[nH]c2ccccc21`, the cytotoxicity call was “active”.

For `COc1ccccc1C(=O)Nc1ccc2c(c1)C(=O)N(C)[C@@H]1CC[C@@H](CC(=O)NCCc3ccncc3)O[C@H]1CO2`, the cytotoxicity call is “inactive”.

In the case of `CCC[C@@H](O)C#Cc1cnc2c(c1)C(=O)N([C@H](C)CO)C[C@H](C)[C@H](CN(C)S(=O)(=O)c1cccc(F)c1)O2`, the cytotoxicity call is “inactive”.

For the compound `c1ccc(Nc2nc(-c3ccccc3)nc3ccccc23)cc1`, the cytotoxicity call was “inactive”.

On to `C[C@@H]1CN([C@H](C)CO)C(=O)c2cc(NC(=O)Nc3ccccc3)ccc2O[C@@H](C)CCCCO[C@@H]1CN(C)S(=O)(=O)c1ccccc1`, for which the cytotoxicity call is “inactive”.

For `CC(C)NC(=O)Nc1ccc2c(c1)C(=O)N([C@H](C)CO)C[C@H](C)[C@H](CN(C)C(=O)C1CCCCC1)OCCCC[C@@H](C)O2`, the cytotoxicity call was “inactive”.

With `C[C@@H]1CN([C@@H](C)CO)C(=O)c2cc(NC(=O)c3ccncc3)ccc2O[C@@H](C)CCCCO[C@H]1CN(C)C(=O)C1CCCCC1`, the cytotoxicity call is “inactive”.

Take `C[C@@H]1CN([C@H](C)CO)C(=O)c2cc(NC(=O)C3CC3)ccc2O[C@@H]1CN(C)C(=O)Nc1ccc2c(c1)OCO2`: the cytotoxicity call is “inactive”.

Take `Cc1noc(C)c1NC(=O)N(C)C[C@H]1Oc2ccc(NC(=O)NC(C)C)cc2C(=O)N([C@H](C)CO)C[C@H]1C`: the cytotoxicity call is “inactive”.

Regarding `CC(=O)O[C@H]1CC[C@]2(C)[C@H]3CC[C@]4(C)C(=CC(=O)O[C@H]4c4ccoc4)[C@]3(C)[C@H](OC(C)=O)C[C@H]2C1(C)C`, the cytotoxicity call was “inactive”.

For `O=C(NC(=O)N1CCOCC1)c1ccc(S(=O)(=O)N2CCOCC2)cc1`, the cytotoxicity call is “inactive”.

Take `COc1ccc2c3c([nH]c2c1)[C@@H](CO)N(C[C@]13CCN(CC1)C(=O)CN(C)C)S(=O)(=O)C`: the cytotoxicity call is “inactive”.

`COc1ccc(NC(=O)N(C)C[C@H]2Oc3ccc(NC(=O)CCCCCC(=O)Nc4ccccc4N)cc3CC(=O)N([C@@H](C)CO)C[C@@H]2C)cc1`: the cytotoxicity call was “inactive”.

In the case of `O=C1OCCN1N=Cc1ccc([N+](=O)[O-])o1`, the cytotoxicity call was “active”.

As to `C[C@H]1CCCCO[C@@H](CN(C)Cc2ccccc2)[C@@H](C)CN([C@@H](C)CO)C(=O)c2cc(NC(=O)Nc3ccc(C(F)(F)F)cc3)ccc2O1`, the cytotoxicity call is “active”.

For the compound `C[C@@H]1CN([C@@H](C)CO)C(=O)c2cc(NC(=O)Nc3ccc4c(c3)OCO4)ccc2O[C@@H](C)CCCCO[C@H]1CN(C)Cc1ccc(C(F)(F)F)cc1`, the cytotoxicity call is “inactive”.
